Records with an inconclusive call do not appear. Values without a mark were called inactive. Active and inactive are the calls of the source. The call rests on the fitted dose curve.
Assay: qHTS for Inhibitors of the Functional Ribonucleoprotein Complex (vRNP) of Lassa (LASV) Arenavirus: Viability assay - alamar blue signal for LASV Confirmatory Screen
Conditions: LASV vRNP counter-screen cells; series mostly up to 53.9 µM

SMILES	Potency	activity change, negative = decreased viability
COc1ccc(Cc2nccc3cc(OC)c(OC)cc23)cc1OC	13.7 µM (active)	–
CCN(CC)C(=O)N[C@@H]1C=C2c3cccc4[nH]cc(c34)C[C@@H]2N(C)C1	inactive	–
CN1C(C(=O)Nc2ccccn2)=C(O)c2ccccc2S1(=O)=O	inactive	–
Fc1ccc(CNc2ncnc3ccc(F)cc23)cc1	15.3 µM (active)	–
CC1OC(=O)[C@@H](C(C)C)NC(=O)C(C(C)C)OC(=O)[C@H](C(C)C)NC(=O)C(C)OC(=O)[C@@H](C(C)C)NC(=O)C(C(C)C)OC(=O)[C@H](C(C)C)NC(=O)C(C)OC(=O)[C@@H](C(C)C)NC(=O)C(C(C)C)OC(=O)[C@H](C(C)C)NC1=O (some centres undefined)	1.22 µM (active)	–
CCC(C)c1nccnc1OC (centres undefined)	inactive	–
O=C1Cc2cc(CCN3CCN(c4nsc5ccccc45)CC3)c(Cl)cc2N1	inactive	–
CC[C@@]1([C@@H]2O[C@@H]([C@H]3O[C@@](O)(CO)[C@H](C)C[C@H]3C)C[C@H]2C)CC[C@H]([C@]2(C)CC[C@]3(C[C@H](O)[C@@H](C)[C@@H]([C@@H](C)[C@@H](OC)[C@H](C)C(=O)O)O3)O2)O1	4.21 µM (active)	–
CO/C=C(/C(=O)OC)c1ccccc1Oc1cc(Oc2ccccc2C#N)ncn1	31.4 µM (active)	–
O=C(Nc1ccc([N+](=O)[O-])cc1Cl)c1cc(Cl)ccc1O	2.17 µM (active)	–
CN(C)c1ccc(O)c2c1C[C@H]1C[C@H]3[C@H](N(C)C)C(=O)C(C(N)=O)=C(O)[C@@]3(O)C(=O)C1=C2O	inactive	–
C=C(C)C1Cc2c(ccc3c2OC2COc4cc(OC)c(OC)cc4C2C3=O)O1 (centres undefined)	0.0968 µM (active)	–
CC(O)(P(=O)(O)O)P(=O)(O)O	inactive	–
CCC[C@H](N[C@@H](C)C(=O)N1[C@@H]2CCCC[C@H]2C[C@H]1C(=O)O)C(=O)OCC	inactive	–
CC(C)=CCC/C(C)=C/CC/C(C)=C/CC[C@]1(C)CCc2c(C)c(O)c(C)c(C)c2O1	–	6.56% [at 6 µM]
O=c1[nH]c2ccccc2n1C1CCN(CCCC(c2ccc(F)cc2)c2ccc(F)cc2)CC1	inactive	–
CCn1c(-c2nonc2N)nc2cnc(Oc3cccc(NC(=O)c4ccc(OCCN5CCOCC5)cc4)c3)cc21	8.63 µM (active)	–
COC(=O)c1nc(Cl)c(Cl)nc1N	1.93 µM (active)	–
CC[C@@H](C(=O)O)[C@@H]1O[C@@H]([C@@H](C)[C@H](O)[C@H](C)C(=O)[C@H](CC)[C@H]2O[C@]3(C=C[C@@H](O)[C@]4(CC[C@@](C)([C@H]5CC[C@](O)(CC)[C@H](C)O5)O4)O3)[C@H](C)C[C@@H]2C)[C@@H](C)C[C@@H]1C	1.57 µM (active)	–
Cc1cnc(NC(=O)C2=C(O)c3ccccc3S(=O)(=O)N2C)s1	inactive	–
CCOC(=O)OCC/C(SC(=O)OCC)=C(\C)N(C=O)Cc1cnc(C)nc1N	inactive	–
Oc1cc(Cl)ccc1Oc1ccc(Cl)cc1Cl	39.5 µM (active)	–
CCC(c1ccc(O)cc1)C(CC)c1ccc(O)cc1 (centres undefined)	inactive	–
CC12C(=O)OC(=O)C1(C)C1CCC2O1 (centres undefined)	3.85 µM (active)	–
